From PubChem BioAssay
IMPase cell inh: qHTS Assay for Identifying the Cell-Membrane Permeable IMPase Inhibitors | CHO-M1 cells, IP1 accumulation, HTRF TR-FRET ratio | 120,000 tested, under 10 active | inhibition (IP1 accumulation), % at 46.1 µM | AID 901, 2007; active = well fitted curve in the direction sought with a large enough effect in the signal ratio, not every such curve was filed as active; inconclusive = small, poorly fitted or top-dose-only effect, or a change in a side signal; inactive = no such curve, though single readings can be large or run the other way; the % refers to the signal ratio;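 note: cells stimulated with carbachol in lithium chloride buffer; plate controls were DMSO basal wells for no effect and reference inhibitor wells for full effect; higher means more IMPase inhibition seen as more IP1 and lower FRET ratio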
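Measured: the HTRF emission ratio (665/620 nm) plus the 620 nm donor channel, each fitted to the Hill equation to give AC50. Cells were CHO-M1 given compounds up to 46 uM and a 30 min carbachol stimulation at 37C.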
ALDH1A1 inh: qHTS Assay for Inhibitors of Aldehyde Dehydrogenase 1 (ALDH1A1). Aldehyde dehydrogenase 1A1 (Homo sapiens), P00352. Purified ALDH1A1, NADH fluorescence, propionaldehyde substrate. Potency, µM (doses to about 75.3 µM), inactives show at the top dose activity, negative = inhibition, actives largely listed as inhibitors. 220,000 tested, 7.3% active;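 note: potency is the fitted concentration of half-maximal effect; plate controls were no enzyme wells and a reference inhibitor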
Target sequence (P00352 whole entry, looked up): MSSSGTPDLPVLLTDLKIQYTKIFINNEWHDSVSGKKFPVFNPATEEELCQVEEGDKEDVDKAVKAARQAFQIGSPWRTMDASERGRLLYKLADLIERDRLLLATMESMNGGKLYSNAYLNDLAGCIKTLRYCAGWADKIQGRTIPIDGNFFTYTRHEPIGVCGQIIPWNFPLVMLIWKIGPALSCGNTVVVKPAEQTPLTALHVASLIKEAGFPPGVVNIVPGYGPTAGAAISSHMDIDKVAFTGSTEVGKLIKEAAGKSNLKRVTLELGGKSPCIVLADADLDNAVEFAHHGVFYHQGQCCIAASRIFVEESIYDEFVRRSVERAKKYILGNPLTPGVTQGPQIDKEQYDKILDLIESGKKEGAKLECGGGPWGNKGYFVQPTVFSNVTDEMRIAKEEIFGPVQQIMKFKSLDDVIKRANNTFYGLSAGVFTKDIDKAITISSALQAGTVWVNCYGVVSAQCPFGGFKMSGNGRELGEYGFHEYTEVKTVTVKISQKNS
HPGD inh: qHTS Assay for Inhibitors of HPGD (15-Hydroxyprostaglandin Dehydrogenase). 15-hydroxyprostaglandin dehydrogenase [NAD(+)] (Homo sapiens), P15428. AID 894, 2007. purified HPGD, NADH fluorescence kinetic, PGE2 substrate. Potency, µM, inactives show at the highest dose activity change, negative = inhibition, most hits filed as inhibitors. 150,000 tested, 4.3% active; note: potency is the fitted concentration of half-maximal effect
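NADH formation kinetics: reaction with 30 uM PGE2 and 1 mM NAD+ (final), 20 nM enzyme, Tris-HCl pH 8 with Tween 20, after 15 min compound preincubation at room temperature. Fluorescence change, last versus first of five reads.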
Numbers without * were called inactive; ? = inconclusive; . = no result given; [ ] = remark or other dose. This is a sample that favours compounds with a hit; in the whole collection about 9% have one here. Unless noted, calls come from the whole dose curve; as a rule, active = well fitted inhibition curve with a large enough effect (not every such curve was filed as active); inconclusive = small, poorly fitted or top-dose-only effect, or another doubt; inactive = no such curve, though single readings can be large or run the other way. Unless noted, % is set by controls: 0 for no effect and ±100 for the full control effect.

SMILES	IMPase cell inh	ALDH1A1 inh	HPGD inh
CCCc1cc(=O)[nH]c(SCC(=O)Nc2cc(C)on2)n1	.	0.4%	.
CCC(C)c1ccc(NC(=O)c2cccnc2)cc1 (stereo unspecified)	7.1	?	-10.7%
CNC(=O)C1=C(C)NC(=S)NC1c1cccs1 (stereo unspecified)	.	-2.3%	.
CC(C)Oc1ccc(C(=O)NCc2ccco2)cc1	-5.5	-8.2%	17.8µM*
Cc1ccc(N2C(=O)C3C(C2=O)N2CCCN2C3c2ccccc2)cc1C (stereo unspecified)	.	-3.9%	.
N#Cc1ccc(CS(=O)(=O)c2ccccc2)cc1	.	0.3%	-7.1%
Cc1cccc(CCNC(=O)c2cc(=O)[nH]c3ccc(Br)cc23)c1	?	3.7%	-5.9%
CC(Nc1oc(-c2ccccc2)nc1-c1ccc(C(F)(F)F)cc1)c1ccccc1 (stereo unspecified)	.	5.7%	-9.9%
CC(C)(C)n1nnnc1CN1CCN(C2CCCC2)CC1	5.4	2.1%	-3.8%
O=C(O)c1cccc(N2C(=O)/C(=C/c3ccc([N+](=O)[O-])cc3)C=C2c2ccccc2)c1	.	25.1µM*	.
O=[N+]([O-])c1ccc(N2CCN(C(=S)Nc3cccc(F)c3)CC2)cc1	.	14.1µM*	.
Cc1cccc(NC(=S)NNC(=S)NC2CCCCC2)c1C	.	2µM*	.
CC1CN(C2CCN(S(=O)(=O)c3ccccc3)CC2)CC(C)O1 (stereo unspecified)	3.2	?	-11.0%
COC(=O)c1c(NC(=O)CC2NCCNC2=O)sc2c1CCCC2 (stereo unspecified)	-8.9	?	-2.3%
CC(=O)OCC1OC(C#Cc2ccccc2)C=CC1O (stereo unspecified)	.	6.8%[13.5 µM]	.
Cc1nn2c(COc3ccc(NC(=O)c4ccccc4Cl)cc3)nnc2c2ccccc12	.	5.4%	14.1µM*
Cn1c(SCc2nnc(-c3ccccc3)o2)nc2ccccc21	.	12.6µM*	.
O=c1ccc(NS(=O)(=O)c2ccc(Cl)cc2)cn1Cc1ccc(Cl)c(Cl)c1	-2.1	-1.4%	-11.6%
COC(=O)c1ccc(COC(=O)c2ccc(N(C)C)cc2)cc1	2.4	25.1µM*	?
Cc1cc(NC(=O)CSc2nnc(NC(=O)C3CC(=O)N(c4ccccc4C)C3)s2)no1 (stereo unspecified)	.	20µM*	-21.3%
CC(C)NS(=O)(=O)c1ccc(OCC(=O)N2CCN(c3cccc(Cl)c3)CC2)cc1	9.4	.	.
Cc1ccccc1NC(=O)c1ccc(S(=O)(=O)N(C)C)cc1	0.1	9.5%	-3.3%
CCC(=O)Nc1cccc(NC(=S)NC(=O)c2ccc(C)cc2)c1	.	12.6µM*	.
CCc1c(C)nc2ncnn2c1N1CCCC(C(=O)Nc2cc(F)ccc2C)C1 (stereo unspecified)	-1.0	-10.0%	-13.4%
CCC(NC(=O)/C(=C\c1ccc2c(c1)OCO2)NC(C)=O)C(=O)O (stereo unspecified)	.	6.6%	-3.5%
SMILES	IMPase cell inh	ALDH1A1 inh	HPGD inh
CCCc1cc(=O)n2c(nc3ccccc32)[nH]1	2.4	?	?
CCN(CC)C(=O)C1=C(C)Nc2nnnn2C1c1cccnc1 (stereo unspecified)	-0.8	12.6%	-4.0%
S=C(c1ccc2c(c1)OCO2)N1CCCCCC1	-7.9	-12.3%	?
Clc1ccc(OCCCn2cncn2)cc1Cl	-2.3	11.2µM*	-6.7%
Cc1nnc(C)n1/N=C/c1cccn1C	-4.6	-1.7%	3.5%
COc1ccc(-c2csc(Cc3nnc(N4CCOCC4)n3-c3ccccc3)n2)cc1	-4.1	?	-1.6%
COc1ccc(N2CCN(C(=O)CSc3nnc(-c4cc5ccccc5cc4O)n3C)CC2)cc1	10.8	-6.7%	-16.1%
CC(C)c1ccc(CN2CCN(C(=O)CCl)CC2)cc1	.	0.562µM*	.
CC(NC(=O)c1sc2cc([N+](=O)[O-])ccc2c1Cl)C(C)(C)C (stereo unspecified)	3.7	0.562µM*	.
S=c1[nH]nc(-c2cc(-c3ccccc3)n[nH]2)n1/N=C/c1ccc(Cl)cc1	.	-0.2%	.
C=CCSc1n[nH]c(-c2ccc(OC)cc2)n1	8.3	?	14.1µM*
CCCSC1=N/C(=C\C=C\c2ccco2)C(=O)S1	-1.7	28.2µM*	-27.6%
O=C(CCSc1ccc(Cl)c(Cl)c1)NC12CC3CC(CC(C3)C1)C2	1.0	-6.9%	-18.9%
Cc1ccc(C(=O)NCc2ccccn2)c(Cl)c1	-5.3	9.2%	14.1µM*
O=C1[C@H]2[C@H]3C=C[C@@H](C4[C@H]3[C@@H]3C(=O)N(CN5CCSCC5)C(=O)[C@H]43)[C@H]2C(=O)N1CN1CCSCC1 (stereo partly specified)	.	-4.7%[13.5 µM]	-4.7%
Cc1c(C)c2c(c(C)c1O)CCC(C)(COc1ccc(Cc3sc(=O)[nH]c3O)cc1)O2 (stereo unspecified)	.	8.2%	-7.9%
CC(C)c1ccc(C2C(C#N)=C(N)N3C(=C2C#N)Sc2ccccc23)cc1 (stereo unspecified)	-0.5	0.4%	?
CC(C)CN(CC(C)C)C(=O)COc1ccccc1C(N)=O	.	-3.6%	.
NC(=O)COC(=O)CNC(=O)c1sc2ccccc2c1Cl	.	22.4µM*	.
CCCCCCCCC1OC1CCCCCCCC(=O)O (stereo unspecified)	.	11.3%	-4.2%
O=C(NC(=S)Nc1cccc(NC(=O)c2ccccc2Cl)c1)c1cccs1	.	4.47µM*	-9.0%
O=c1[nH]ncc(N2CCCCC2)c1Cl	.	-3.8%	-8.5%
COC(=O)c1ccc(-c2ccc(C(=O)N3CCCN(C)CC3)cc2)cc1	4.1	14.3%	1.26µM*
CC(=O)c1ccc[nH]1	.	0.8%	-8.5%
NC(=O)SCC(=O)Nc1ccc(Cl)cc1	-0.7	?	4.47µM*
SMILES	IMPase cell inh	ALDH1A1 inh	HPGD inh
O=C(CC(Nc1ccccc1Cl)C(=O)OCC(=O)c1cccs1)c1ccccc1 (stereo unspecified)	12.3	25.1µM*	-19.8%
O=C(O)c1ccc(NC(=S)NC2CCCCC2)cc1	.	-8.0%	-12.3%
O=C(Nc1ncn[nH]1)c1cc(S(=O)(=O)Nc2cccc(C(F)(F)F)c2)ccc1Cl	.	-5.5%	.
O=S(=O)(Nc1ccc2ccccc2n1)c1ccc2c(c1)CCO2	.	-5.0%	.
O=C(c1cc2ccccc2o1)N1CCCCCC1	6.4	?	7.94µM*
CC(C)(C)Cc1nnc(NC(=O)CN2C(=O)c3ccccc3C2=O)s1	.	22.4µM*	.
CCOC(=O)N1CCN(C(=O)c2cn(C)c3ccc(S(=O)(=O)N4CCC(C)CC4)cc3c2=O)CC1	.	-4.4%	.
O=S(=O)(c1ccccc1)N1CCC[C@@]2(CCN(c3ccccc3)C2)C1	.	?	-11.8%
COC(=O)C1=CN(c2ccc(OC)cc2)C=C(C(=O)OC)C1c1ccc(C)c([N+](=O)[O-])c1	.	-1.5%	-1.7%
Cc1ccc(-c2nnc3sc(CCc4ccccc4)nn23)cc1	3.2	3.55µM*	14.1µM*
O=C(O)CCCn1cc(NC(=O)COc2ccc([N+](=O)[O-])cc2)cn1	.	14.6%	.
c1ccc(Cn2nnnc2CN2CCN(c3ncccn3)CC2)cc1	5.3	11.2µM*	-2.9%
C=CCOc1c(OC)cc(Cl)cc1C1NC(=O)NC(C)=C1C(C)=O (stereo unspecified)	4.2	10.3%	-3.9%
Cc1cc(C)c(S(=O)(=O)Nc2ccc3oc4c(c3c2)CCCC4)cc1C	-12.0	.	.
